Assay results reported in PMC8384837, “Expanding the binding specificity for RNA recognition by a PUF domain”.
Residue numbers refer to the chain shown, from its start.

Tests used:
Test in all cases: yeast three-hybrid, YBZ-1, SC-Leu-His + 0.5 mM 3-AT, 4 days
Settings in all cases: tags: N-Gal4 AD-HA kept; label: inside an RPR1-promoter hybrid RNA with tandem MS2 sites; ssRNA
PUM1 PUF domain R6-NRK = molecular target: T1, PUM1 PUF domain R6-NRK (Homo sapiens, UniProt Q14671 828-1176, Y1044R;Q1047K)
T1 sequence: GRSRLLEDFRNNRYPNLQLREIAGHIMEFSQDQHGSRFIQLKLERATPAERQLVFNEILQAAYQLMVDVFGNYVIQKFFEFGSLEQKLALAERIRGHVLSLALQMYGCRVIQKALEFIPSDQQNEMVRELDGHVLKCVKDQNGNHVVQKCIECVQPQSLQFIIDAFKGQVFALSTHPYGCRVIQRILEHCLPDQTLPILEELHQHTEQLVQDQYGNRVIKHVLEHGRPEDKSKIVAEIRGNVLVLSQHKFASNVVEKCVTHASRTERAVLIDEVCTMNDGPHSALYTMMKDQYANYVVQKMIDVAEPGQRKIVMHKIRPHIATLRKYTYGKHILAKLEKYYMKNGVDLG
Procedure, shortened: (§1)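 The interaction score is the log change in variant frequency from input to selection. Scores were computed in log2 with a pseudocount of 1 for absent variants, using Illumina sequencing of PCR-amplified repeat regions. The input came from four days on SC-Leu and the selection from four days on SC-Leu-His + 0.5 mM 3-AT. The cells were strain YBZ-1 (LexA–MS2 coat fusion, HIS3 reporter) co-expressing Pumilio-1 PUF domain libraries and matching RNA elements from a centromeric plasmid.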

PUM1 PUF domain R6-SFV = molecular target: T2, PUM1 PUF domain R6-SFV (Homo sapiens, UniProt Q14671 828-1176, N1043S;Y1044F;Q1047V)
T2 sequence: T1 sequence with N216S, R217F, K220V
Procedure, shortened: as §1

PUM1 PUF domain R8-KRT = PUM1 PUF domain R8-KRT (Homo sapiens, UniProt Q14671 828-1176, N1122K;Y1123R;Q1126T)
Procedure, shortened: as §1

PUM1 PUF domain R4-AGY = PUM1 PUF domain R4-AGY (Homo sapiens, UniProt Q14671 828-1176, N971A;H972G;Q975Y)
Procedure, shortened: as §1

PUM1 PUF domain R3-LSQ = PUM1 PUF domain R3-LSQ (Homo sapiens, UniProt Q14671 828-1176, C935L;R936S)
Procedure, shortened: as §1

PUM1 PUF domain R6-RVT = molecular target: T3, PUM1 PUF domain R6-RVT (Homo sapiens, UniProt Q14671 828-1176, N1043R;Y1044V;Q1047T)
T3 sequence: T1 sequence with N216R, R217V, K220T
Procedure, shortened: as §1

PUM1 PUF domain R8-HHK = PUM1 PUF domain R8-HHK (Homo sapiens, UniProt Q14671 828-1176, N1122H;Y1123H;Q1126K)
Procedure, shortened: as §1

PUM1 PUF domain R7-GVV = PUM1 PUF domain R7-GVV (Homo sapiens, UniProt Q14671 828-1176, S1079G;N1080V;E1083V)
Procedure, shortened: as §1

PUM1 PUF domain R5-KPI = PUM1 PUF domain R5-KPI (Homo sapiens, UniProt Q14671 828-1176, C1007K;R1008P;Q1011I)
Procedure, shortened: as §1

PUM1 PUF domain R1-KMV = PUM1 PUF domain R1-KMV (Homo sapiens, UniProt Q14671 828-1176, S863K;R864M;Q867V)
Procedure, shortened: as §1

Sequence: GGCUAGAACUAGUGGAUCCCCCGGCGCCCGGCGGCUCGAGCCCGGGUAAGUGUAAAUAGUCUGCAUGCCGCCGGGCGCCAUGCCUGCAGGUCGACUCUAGAAAACAUG
- binding signal (PUM1 PUF domain R6-NRK): 3.68 log2 enrichment (interaction score)
- binding signal (PUM1 PUF domain R6-SFV): 3.58 log2 enrichment (interaction score)
- binding signal (PUM1 PUF domain R8-KRT): 1.36 log2 enrichment (interaction score)
- binding signal (PUM1 PUF domain R4-AGY): 3.24 log2 enrichment (interaction score)

Sequence: GGCUAGAACUAGUGGAUCCCCCGGCGCCCGGCGGCUCGAGCCCGGGUAAGUGUAAUUAGUCUGCAUGCCGCCGGGCGCCAUGCCUGCAGGUCGACUCUAGAAAACAUG
- binding signal (PUM1 PUF domain R3-LSQ): 4.75 log2 enrichment (interaction score)

Sequence: GGCUAGAACUAGUGGAUCCCCCGGCGCCCGGCGGCUCGAGCCCGGGUAAGUGCAAAUAGUCUGCAUGCCGCCGGGCGCCAUGCCUGCAGGUCGACUCUAGAAAACAUG
- binding signal (PUM1 PUF domain R6-RVT): 4.2 log2 enrichment (interaction score)

Sequence: GGCUAGAACUAGUGGAUCCCCCGGCGCCCGGCGGCUCGAGCCCGGGUAAGCGUAAAUAGUCUGCAUGCCGCCGGGCGCCAUGCCUGCAGGUCGACUCUAGAAAACAUG
- binding signal (PUM1 PUF domain R8-KRT): 2.71 log2 enrichment (interaction score)
- binding signal (PUM1 PUF domain R8-HHK): 3.15 log2 enrichment (interaction score)

Sequence: GGCUAGAACUAGUGGAUCCCCCGGCGCCCGGCGGCUCGAGCCCGGGUAAGUUUAAAUAGUCUGCAUGCCGCCGGGCGCCAUGCCUGCAGGUCGACUCUAGAAAACAUG
- binding signal (PUM1 PUF domain R7-GVV): 2.6 log2 enrichment (interaction score)

Sequence: GGCUAGAACUAGUGGAUCCCCCGGCGCCCGGCGGCUCGAGCCCGGGUAAGUGUCAAUAGUCUGCAUGCCGCCGGGCGCCAUGCCUGCAGGUCGACUCUAGAAAACAUG
- binding signal (PUM1 PUF domain R5-KPI): 5.02 log2 enrichment (interaction score)

Sequence: GGCUAGAACUAGUGGAUCCCCCGGCGCCCGGCGGCUCGAGCCCGGGUAAGUGUAAAUCGUCUGCAUGCCGCCGGGCGCCAUGCCUGCAGGUCGACUCUAGAAAACAUG
- binding signal (PUM1 PUF domain R1-KMV): 3.19 log2 enrichment (interaction score)
